Compound activity from PubChem.
This is a sample that favours compounds with a hit; in the whole collection about 3.2% have one here.
NRP1-CendR mod – modulators of CendR peptide binding to NRP-1, primary screen, biochemical, fluorescence polarization, uHTS | actives 0.85% (n = 360,000) | inhibition, % at 25 µM | AID 602438, 2012 | FAM-RPARPAR peptide binding to NRP-1 | Neuropilin-1 (Homo sapiens), O14786;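 active = inhibition or corrected inhibition above about 18%, plus a signal ratio from 0.5 to 1.5, limit read from the data, passing the limit was not always enough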
MEKK2mut PB1 HTS – MEK5 binding signal on mutant MEKK2 PB1, primary screen, biochemical, multiplex bead flow cytometry, Alexa488-MEK5 | AID 1530, 2009 | actives 0.35% (n = 290,000) | percent response, % at 10 µM | Alexa488-MEK5 binding to MEKK2 mutant; in the data active = percent response above about 24%, passing the limit was not always enough
MEKK3 PB1 HTS – modulators of MEKK3-MEK5 PB1 binding, primary screen, biochemical, wildtype MEKK3, multiplex bead flow cytometry, Alexa488-MEK5; bead-based flow cytometry, Alexa488-MEK5 binding to MEKK3; actives lie on both sides; 0 = blocked by unlabeled MEK5, 100 = vehicle; actives 1.4% (n = 290,000); binding response (% of control), % at 10 µM; Mitogen-activated protein kinase kinase kinase 3 (Homo sapiens), Q99759;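 active = binding response more than 3 SD above or below the average of its plate-row segment, actives on both sides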;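 also: Alexa488 bead fluorescence after subtracting the streptavidin-only scavenger bead signal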
Target sequence (Q99759 whole entry, looked up): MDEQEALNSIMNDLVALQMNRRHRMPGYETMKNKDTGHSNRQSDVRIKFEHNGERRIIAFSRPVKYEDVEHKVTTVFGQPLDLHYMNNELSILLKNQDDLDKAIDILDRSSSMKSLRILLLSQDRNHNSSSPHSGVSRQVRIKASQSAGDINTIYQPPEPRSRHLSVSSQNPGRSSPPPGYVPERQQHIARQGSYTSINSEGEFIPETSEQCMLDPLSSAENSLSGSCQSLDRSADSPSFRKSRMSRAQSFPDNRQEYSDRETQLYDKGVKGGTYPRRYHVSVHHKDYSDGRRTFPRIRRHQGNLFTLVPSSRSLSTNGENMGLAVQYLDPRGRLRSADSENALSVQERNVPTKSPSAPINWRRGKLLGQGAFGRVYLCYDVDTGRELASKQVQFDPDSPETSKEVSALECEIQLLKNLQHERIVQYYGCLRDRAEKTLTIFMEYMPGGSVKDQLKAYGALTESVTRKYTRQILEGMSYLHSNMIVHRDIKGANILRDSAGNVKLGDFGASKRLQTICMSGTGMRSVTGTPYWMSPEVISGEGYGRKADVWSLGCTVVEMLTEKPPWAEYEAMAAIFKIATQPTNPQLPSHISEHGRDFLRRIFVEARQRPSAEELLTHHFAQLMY
SKN-1 inh – suppressors of acrylamide-induced Pgst-4::GFP reporter in worms, primary screen, SKN-1 inhibitor project, whole organism, uHTS, GFP/RFP fluorescence ratio, strain VP596 | C. elegans VP596 Pgst-4::GFP/RFP ratio, 24 h | inhibition, % at 21.8 µM | actives 0.49% (n = 360,000) | AID 624304, 2012;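 active = interference check ratio from 0.5 to 1.5 plus GFP to RFP signal ratio inhibition reaching or exceeding a fixed threshold, cut at about 30% in these data, passing the limit was not always enough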
MEKK2 WT-MEK5 – modulators of MEK5 binding to wildtype MEKK2, primary screen, biochemical, multiplex bead flow cytometry, Alexa488-MEK5. AID 1531, 2009. actives 1.1% (n = 290,000). Alexa488-MEK5 binding to MEKK2 WT; actives lie on both sides. Mitogen-activated protein kinase kinase kinase 2 (Homo sapiens), Q9Y2U5. binding response (% of control), % at 10 µM; in the data active = binding response below about 67% or above about 130%
MEKK2wt confirm – modulators of MEK5 binding to wildtype MEKK2, confirmation, biochemical, single concentration, multiplex bead flow cytometry; AID 1892, 2009; actives 2.4% (n = 5,900); shares compounds with MEKK3 PB1 HTS; Alexa488-MEK5 binding to MEKK2 WT; actives lie on both sides; binding response (% of control), % at 10 µM; in the data active = binding response below about 16% or above about 210%; inactive = in between
MEKK2mut-MEK5 – mutant MEKK2 PB1-MEK5 binding signal retest – biochemical, single concentration, multiplex bead flow cytometry, confirmation; AID 1893, 2009; actives 2% (n = 5,900); percent response, % at 10 µM; Alexa488-MEK5 binding to MEKK2 mutant; shares compounds with MEKK3 PB1 HTS; in the data active = percent response mostly above about 71%, no sharp cut-off; inactive = mostly below about 38%;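 also: higher means compound restores mutant binding toward wildtype level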
MEKK3-MEK5 inh – MEKK3 wild-type PB1 binding to MEK5, inhibitors, confirmation, biochemical, bead multiplex flow cytometry, single concentration, wildtype | actives 1.8% (n = 5,900) | binding response (% of control), % at 10 µM | Alexa488-MEK5 binding to MEKK3; hits give low values | shares compounds with MEKK3 PB1 HTS;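 active = binding response below 72% of control, or above a set upper limit, though filed actives all read lower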;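 also: lower values mean stronger disruption of MEK5 binding to MEKK3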
Hits are given with their value; i = inactive; nt = no result given; [ ] = dose if it differs, or a comment.

SMILES	NRP1-CendR mod	MEKK2mut PB1 HTS	MEKK3 PB1 HTS	SKN-1 inh	MEKK2 WT-MEK5	MEKK2wt confirm	MEKK2mut-MEK5	MEKK3-MEK5 inh
C=CCNC(=O)c1ccc2nc(Cc3ccc(OC)cc3)oc2c1	i	i	i	i	i	nt	nt	nt
CCn1c(SCC(=O)Nc2cc(C(C)(C)C)nn2-c2ccccc2)nnc1-c1cccs1	i	i	151	i	i	i	i	i
CCS(=O)(=O)Nc1cccc(C2=NN(S(=O)(=O)CC)C(c3ccccc3)C2)c1 (stereo not drawn)	i	355.0	i	i	142.0	i	i	i
Cc1ccc2nc(Cl)c(CN(C(=O)c3cnccn3)C3CCCCC3)cc2c1	i	i	2.0[inhibitor]	i	-2.0[inhibitor]	i	i	i
CCN(CC)c1ccc(/C=N/NS(=O)(=O)c2ccc(CNC(C)=O)cc2)cc1	i	i	145	i	i	i	i	i
CC(C)Oc1ccc(C2c3c(oc4ccccc4c3=O)C(=O)N2CCCN2CCOCC2)cc1 (stereo not drawn)	i	i	i	i	i	nt	nt	nt
O=c1c(C=NCc2cccnc2)c(C(F)(F)F)[nH]n1-c1nc2ccccc2s1	i	275	i	i	nt	i	i	i
N#CC1=C(N)NC(SCc2ccc(Br)cc2)=C(C#N)C12CCCCC2	i	i	i	i	i	nt	nt	nt
CN1CCN(c2ccccc2NC(=O)c2ccc(-c3ccc(Cl)cc3Cl)o2)CC1	i	i	i	i	156	i	i	i
COc1ccc(CC(=O)Nc2cc(C)ccn2)cc1OC	i	nt	nt	i	nt	nt	nt	nt
O=c1[nH]c2cc3c(cc2cc1CN(CCO)S(=O)(=O)c1ccccc1)OCCO3	i	i	130	i	i	i	i	i
O=C(CSc1nnc(Cn2cnc3ccccc32)o1)Nc1cccc2ccccc12	i	i	13[inhibitor]	i	19[inhibitor]	i	i	i
COc1cccc(CNC(=O)c2ccc(N3CCOCC3)c([N+](=O)[O-])c2)c1	i	i	i	i	i	nt	nt	nt
CN(C)c1ccc([C@@H]2[C@@H]([N+](=O)[O-])[C@H]3C=Cc4ccccc4N3[C@H]2C(=O)c2ccc(Cl)cc2)cc1	i	i	i	i	1.0[inhibitor]	i	i	i
CC1(C(=O)Nc2ccc3ccccc3c2)CCC(=O)N1CCc1c[nH]c2ccccc12 (stereo not drawn)	i	nt	nt	i	nt	nt	nt	nt
CC(=O)c1ccc(OCCOc2ccc(C#N)cc2)cc1	i	i	130	i	i	i	i	i
O=C(NC1CCCC1)C(c1ccc(F)cc1)N1CCC(O)(c2ccc(Cl)cc2)CC1 (stereo not drawn)	i	nt	nt	i	nt	nt	nt	nt
CC(=O)c1cccc(NC(=O)CCC2CCCC2)c1	i	i	2.0[inhibitor]	i	2.0[inhibitor]	i	i	i
CC1(C)CC(NC(=S)Nc2ccc(S(N)(=O)=O)cc2)CC(C)(C)N1	i	i	134	i	i	i	i	i
CCOc1ccccc1N(CC(=O)NC1CCCC1)C(=O)CCCC(=O)Nc1ccccn1	i	i	2.0[inhibitor]	i	2.0[inhibitor]	i	i	i
COc1cccc(N2CC(O)=C(c3nc4ccccc4s3)C2=N)c1	i	i	i	i	i	nt	nt	nt
COc1ccc(NC(=O)C(C2CC2)n2c(=O)c(-c3ccccc3)nc3ccccc32)cc1 (stereo not drawn)	i	nt	nt	i	nt	nt	nt	nt
CN(C)CCNC(=O)c1c(NC(=O)c2ccccc2)sc2c1CCCC2	i	i	i	i	148	i	i	i
COc1ccc(C[C@H]2CN3C(=NC[C@@H]3Cc3ccc(O)cc3)N2CCNC(=O)c2ccc(C)c(Br)c2)cc1	i	96	i	i	247	i	i	i
O=C(O)C(Cc1ccccc1[N+](=O)[O-])N1C(=O)c2ccccc2C1=O (stereo not drawn)	i	nt	nt	i	nt	nt	nt	nt
SMILES	NRP1-CendR mod	MEKK2mut PB1 HTS	MEKK3 PB1 HTS	SKN-1 inh	MEKK2 WT-MEK5	MEKK2wt confirm	MEKK2mut-MEK5	MEKK3-MEK5 inh
CC(C)CCNC(=S)Nc1ccc([N+](=O)[O-])cc1	i	i	129	i	i	i	i	i
Cc1c(CN2CCN(CC(C)(C)C)C(CCO)C2)[nH]c2ccccc12 (stereo not drawn)	i	i	i	i	i	nt	nt	nt
COc1ccccc1N(CC(=O)NCC1CCCO1)C(=O)CNS(=O)(=O)c1ccccc1 (stereo not drawn)	i	i	135	i	i	i	i	i
CC(C)OC(=O)c1cc(NC(=S)Nc2ccc([N+](=O)[O-])cc2)cc(C(=O)OC(C)C)c1	i	40	i	i	169	i	i	i
CCc1nc2ccc(C(=O)N(C)CC(=O)Nc3ccc(F)c(F)c3F)cc2nc1CC	i	nt	nt	i	nt	nt	nt	nt
COC(=O)c1sc(NC(=O)CN2CCN(c3cccc(Cl)c3)CC2)c(C(=O)OC)c1C	i	nt	nt	i	nt	nt	nt	nt
COc1ccccc1S(=O)(=O)N(C)C[C@@H]1OCc2cnnn2CCCC(=O)N([C@@H](C)CO)C[C@H]1C	i	nt	nt	i	nt	nt	nt	nt
CSCCC(NC(=O)c1ccc(Cl)cc1Cl)C(=O)NCc1ccccn1 (stereo not drawn)	i	i	i	i	i	nt	nt	nt
Cc1cc(C)n2nc(SC(C)C(=O)N3CC(C)OC(C)C3)nc2n1 (stereo not drawn)	i	nt	nt	i	nt	nt	nt	nt
O=C(N/N=C/c1ccc(OC(=O)c2ccccc2)cc1)c1cccc(O)c1	i	i	137	i	i	i	i	i
CC(=NNC1=NCCN1)c1cnn(C2=NCCN2)c1C	i	nt	nt	i	nt	nt	nt	nt
COc1ccc(/C=C(/NC(=O)c2ccccc2)C(=O)N/N=C/c2ccncc2)cc1	i	i	2.0[inhibitor]	i	2.0[inhibitor]	i	i	i
CC(NC(=O)Nc1ccc(F)cc1)C(c1cccs1)N1CCCC1 (stereo not drawn)	i	i	142	i	i	i	i	i
O/N=C(\c1ccc(Cl)cc1)c1ncc(C(F)(F)F)cc1Cl	i	i	i	i	i	nt	nt	nt
Cc1csc(NC(=O)CCn2c(=O)sc3ccccc32)n1	i	i	70[inhibitor]	i	i	i	i	i
CCN(c1ccccc1)S(=O)(=O)c1ccc(Cl)c(C(=O)NC2CCN(Cc3ccccc3)CC2)c1	i	nt	nt	i	nt	nt	nt	nt
CC(=O)Nc1cc(-c2ccccc2)cn2c(-c3ccc(F)cc3)cnc12	i	nt	nt	i	nt	nt	nt	nt
COc1ccc(/C=C(/NC(=O)c2ccccc2)C(=O)NCc2ccncc2)cc1	i	i	i	i	i	nt	nt	nt
